In all, about 33,000 sequences were measured (“E-score (-0.5 to 0.5)”: median about -0.01, highest 2% from about 0.26 on). The full list was thinned out, with the highest values kept by preference.
Each sequence was assayed against Ste12 (UniProt P13574) (assay: PBM E-score (8-mer binding enrichment) (E-score (-0.5 to 0.5)); higher = stronger / more preferred TF binding). Settings: protein concentration: 200 nM; construct: GST-DNA-binding domain.
Method in brief: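 Yeast transcription factors carrying a GST tag, as full-length proteins or DNA-binding domains, were produced by PURExpress in vitro transcription/translation. About 100-200 nM protein was applied to universal all-10-mer Agilent arrays, double-stranded by primer extension on fresh or once-stripped slides. Bound protein was detected with fluorescent anti-GST, and scans were normalised with masliner. The Universal PBM Analysis Suite gave each ungapped eight-base word, pooled with its reverse complement, an E-score, a modified Wilcoxon-Mann-Whitney statistic.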

Chain of UniProt P13574 (P13574 whole entry, the tested form may be a part): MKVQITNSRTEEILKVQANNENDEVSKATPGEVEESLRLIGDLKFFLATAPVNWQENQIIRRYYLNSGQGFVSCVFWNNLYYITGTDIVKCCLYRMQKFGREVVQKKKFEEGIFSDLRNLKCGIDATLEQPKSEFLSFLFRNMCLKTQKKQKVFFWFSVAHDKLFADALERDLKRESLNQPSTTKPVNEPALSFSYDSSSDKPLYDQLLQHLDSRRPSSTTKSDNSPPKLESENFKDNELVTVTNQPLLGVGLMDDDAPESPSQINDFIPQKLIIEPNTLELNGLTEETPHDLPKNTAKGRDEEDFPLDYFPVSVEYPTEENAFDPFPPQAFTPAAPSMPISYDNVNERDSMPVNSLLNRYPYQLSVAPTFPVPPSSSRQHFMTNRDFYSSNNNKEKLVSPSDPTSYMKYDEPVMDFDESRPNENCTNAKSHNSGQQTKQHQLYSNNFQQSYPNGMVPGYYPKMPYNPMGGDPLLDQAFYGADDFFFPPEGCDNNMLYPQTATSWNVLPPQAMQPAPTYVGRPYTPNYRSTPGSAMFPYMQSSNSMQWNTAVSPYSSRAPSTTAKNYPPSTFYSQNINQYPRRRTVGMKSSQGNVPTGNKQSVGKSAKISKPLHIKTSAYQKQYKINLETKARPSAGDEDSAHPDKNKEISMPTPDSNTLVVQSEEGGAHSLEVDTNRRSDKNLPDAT

Row | Sequence | PBM E-score
1 | CTTATAAA | 0.223
2 | ACCAAAGA | 0.158
3 | ATGCACAG | -0.111
4 | ACGAGCCT | -0.0238
5 | AGGGCTCC | -0.236
6 | GCCAGCTA | -0.192
7 | ATTTGTAG | 0.127
8 | AGTATACA | -0.108
9 | CCGCCCCC | -0.00614
10 | TCGAGCGA | -0.0486
11 | CCAAGAAC | -0.11
12 | AAACGGAC | 0.149
13 | CCCAGCGA | -0.0316
14 | CACTGAAA | 0.322
15 | CTTGAAAC | 0.479
16 | CTGTAACC | 0.183
17 | CCCACCCC | 0.391
18 | TCACAGGA | 0.122
19 | AAAGTGGG | 0.182
20 | AATATATT | 0.326
21 | ATGTCTCA | 0.289
22 | GAAACGCA | 0.323
23 | ACCGCCCC | 0.348
24 | AACCTAAA | 0.324
25 | CAAACCGC | 0.00675
26 | GAAATATC | 0.0344

Row | Sequence | PBM E-score
27 | GCCTCAGC | -0.226
28 | ATTTAAAT | 0.327
29 | CTGTATCA | 0.207
30 | CAAATTTA | 0.217
31 | CGCGTACC | -0.113
32 | AACTCAAG | -0.00801
33 | ACATCTTG | -0.151
34 | CACGGCAC | -0.113
35 | ATTTGATA | 0.258
36 | CTTTGTTA | 0.219
37 | CGGTTTCC | 0.1
38 | ATTTAATA | 0.267
39 | AAGCCCCG | 0.0304
40 | CATTGACG | 0.0435
41 | ATCTTCAC | 0.145
42 | CGCTGAAA | 0.251
43 | AAATAGAT | 0.275
44 | GCATGAAC | -0.0143
45 | ACGGGCCC | -0.199
46 | CATGATAC | 0.242
47 | TCTACAAA | 0.138
48 | AAGTTTTC | 0.0212
49 | AATTTTAT | 0.217
50 | AGAACAAT | 0.247
51 | ATGAATGG | 0.33
52 | ACGAAAAG | 0.16

Row | Sequence | PBM E-score
53 | AAAAAATC | 0.363
54 | TATATTAA | 0.22
55 | AGGAAAAA | 0.16
56 | TGATGCAA | 0.137
57 | CCCTCCCA | 0.33
58 | GAGCGAGC | -0.00859
59 | CAATCCCA | -0.0795
60 | AGGAAACC | -0.0955
61 | CAGTTTAC | -0.053
62 | ACCCAAAA | 0.13
63 | ATGCCTCC | -0.0978
64 | GGTGTTGA | -0.0828
65 | CCTCCCCC | -0.134
66 | GAAACGTA | 0.325
67 | ACAAAATA | 0.0836
68 | GACATTGA | 0.051
69 | CCATTGCA | 0.0632
70 | CTCCCAGA | -0.165
71 | CAAACGTC | 0.0704
72 | CCGCCCCA | 0.417
73 | GTGATACA | 0.195
74 | TTAACGAA | 0.262
75 | AGTGTTTG | 0.245
76 | GGTTTTAA | 0.298
77 | ACAACCAA | 0.0252
78 | GGAAAAAC | 0.322

Row | Sequence | PBM E-score
79 | TAAACGCA | -0.0738
80 | CGTGTTTC | 0.36
81 | CAAGTCTG | -0.0972
82 | CGCAAACA | 0.053
83 | CAAATAAA | 0.1
84 | AAAACCTT | 0.142
85 | ATTAATAA | 0.289
86 | AATAAGAA | 0.276
87 | ATCCCTTG | -0.0717
88 | GAAAAATC | 0.201
89 | TCAAACCA | 0.278
90 | AAAAAGCA | 0.108
91 | CGCTGAGC | -0.154
92 | ACAGGATG | 0.0588
93 | AATTAAAC | 0.241
94 | GAAAACAA | 0.197
95 | CTTTGAGA | 0.114
96 | CCCTGAGG | -0.213
97 | GGCGCTTA | 0.0142
98 | AAGTTTTG | 0.116
99 | AAACACTT | 0.12
100 | AGTGTTTA | 0.174
101 | CTCTTATA | 0.267
102 | AAAGCGCC | -0.0182
103 | AAATTTTA | 0.132
104 | TTCTAAAA | 0.292

Row | Sequence | PBM E-score
105 | CACAATAG | 0.227
106 | ATTTGAAA | 0.366
107 | ACTTAGAT | -0.0771
108 | CGAACGAC | -0.034
109 | AACCAAAA | 0.324
110 | AAACACAC | 0.243
111 | GGTTTCGA | 0.193
112 | CGAAATAA | 0.131
113 | CTTTGACA | -0.0728
114 | GAAACAAA | 0.345
115 | ATAACCAA | 0.294
116 | ATAAACTA | 0.211
117 | GGCTACCC | -0.285
118 | CAAACGCG | 0.292
119 | ATCCAATG | -0.165
120 | CTCACTAC | 0.00581
121 | GGGGCGTA | 0.282
122 | AGTTTGCG | 0.122
123 | CTAAAATA | 0.181
124 | ACGCTAGA | -0.209
125 | AAAACCAA | 0.209
126 | AGCGGCTC | -0.0004
127 | GATCTGAA | 0.0323
128 | ATTTTGTC | 0.114
129 | AAAACGCG | 0.285
130 | ATTGCTGC | -0.00539

Row | Sequence | PBM E-score
131 | TGCATACA | -0.139
132 | GCGTGACA | 0.126
133 | AAAATGAG | 0.124
134 | AATATCAG | 0.0475
135 | GGACAGGA | -0.152
136 | AGTAAAAT | 0.122
137 | GAAAAATA | 0.217
138 | CAATCCCC | 0.0988
139 | AAACCCCG | 0.28
140 | ACCCGTCC | -0.0354
141 | CAGTGGGA | -0.0936
142 | TGTTCAAA | 0.17
143 | GTGAAAAA | 0.232
144 | GCTTTAAA | 0.155
145 | GTAGATCA | 0.023
146 | ACGTTACA | 0.164
147 | CAACAACC | 0.0311
148 | TAGTGAAA | 0.324
149 | CGAGCCGA | -0.0584
150 | TCAAAAAA | 0.32
151 | CAACACTA | 0.0388
152 | ATGATAAT | 0.13
153 | AACATTTA | 0.29
154 | AAGTGGGC | -0.0304
155 | AAAATATA | 0.241
156 | GCAAGCAC | -0.125

Row | Sequence | PBM E-score
157 | CGTGTAAG | -0.0021
158 | ATTGGGAA | 0.0116
159 | GATAGATC | -0.194
160 | ACTTTCAG | 0.0489
161 | CTTAAAAA | 0.22
162 | CCGCCCCG | 0.408
163 | GAAACAGC | 0.232
164 | CACCACTC | -0.164
165 | ACTAGTTA | 0.027
166 | AGCCGGCG | 0.106
167 | TGAATGAA | 0.208
168 | ATATAGAT | 0.179
169 | CATACCAA | -0.0054
170 | CGATCTTC | -0.0861
171 | GAATTCTA | 0.107
172 | CAATACAG | -0.115
173 | GGTGGGTA | 0.0601
174 | CGTGTTGC | 0.0401
175 | ATTGTTAC | 0.297
176 | TAAACTTA | 0.168
177 | TGACCTCA | -0.0719
